# In the library only some 2.5% were active in any assay of this set; here they are far more common.
# ULK1 inh: human ULK1 kinase inhibition, primary screen; O75385; AlphaScreen Atg13 phosphorylation by ULK1, luminescence; inhibition, % at 5.96 µM; 1.9% of 30,000 active; AID 1259251; in the data active means inhibition above about 43%;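 further: 0% = median of compound wells and 100% = no enzyme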
# Target sequence (O75385 whole entry, looked up): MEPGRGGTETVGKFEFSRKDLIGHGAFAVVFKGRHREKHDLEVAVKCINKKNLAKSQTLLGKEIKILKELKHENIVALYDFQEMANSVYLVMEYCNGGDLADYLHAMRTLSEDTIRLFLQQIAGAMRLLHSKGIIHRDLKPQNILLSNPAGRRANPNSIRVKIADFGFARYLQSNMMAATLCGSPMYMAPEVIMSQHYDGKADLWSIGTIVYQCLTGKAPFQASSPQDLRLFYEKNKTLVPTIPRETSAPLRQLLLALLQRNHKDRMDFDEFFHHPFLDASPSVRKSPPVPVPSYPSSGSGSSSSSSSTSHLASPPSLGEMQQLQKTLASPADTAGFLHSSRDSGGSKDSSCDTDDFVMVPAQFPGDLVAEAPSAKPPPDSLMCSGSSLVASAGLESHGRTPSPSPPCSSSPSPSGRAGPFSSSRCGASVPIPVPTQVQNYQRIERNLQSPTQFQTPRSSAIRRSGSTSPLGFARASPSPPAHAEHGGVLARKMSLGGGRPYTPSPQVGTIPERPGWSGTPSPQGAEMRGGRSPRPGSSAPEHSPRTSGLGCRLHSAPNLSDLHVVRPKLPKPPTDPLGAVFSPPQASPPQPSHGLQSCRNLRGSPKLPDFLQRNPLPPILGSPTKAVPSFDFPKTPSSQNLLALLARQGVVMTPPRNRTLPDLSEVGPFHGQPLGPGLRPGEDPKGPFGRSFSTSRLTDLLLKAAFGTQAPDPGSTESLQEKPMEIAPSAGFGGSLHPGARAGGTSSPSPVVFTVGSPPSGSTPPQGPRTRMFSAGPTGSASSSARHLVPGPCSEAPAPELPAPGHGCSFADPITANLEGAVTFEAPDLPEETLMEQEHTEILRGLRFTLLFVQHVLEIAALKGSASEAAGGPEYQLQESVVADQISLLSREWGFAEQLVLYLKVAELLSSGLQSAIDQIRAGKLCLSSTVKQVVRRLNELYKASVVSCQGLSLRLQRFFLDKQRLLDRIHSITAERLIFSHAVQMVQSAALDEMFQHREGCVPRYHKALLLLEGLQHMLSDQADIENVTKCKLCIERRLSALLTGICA
# ASK1 primary: human ASK1 kinase inhibition, primary screen | inhibition, % at 7.44 µM | 0.99% of 22,000 active | Q99683 | AID 1159602 | AlphaScreen MKK6 phosphorylation by ASK1, luminescence; in the data active means inhibition above about 35%;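 further: 0% = median of compound wells and 100% = no enzyme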
# * marks the source's active call; other numbers are inactive results; nt = not tested or not shown; ! = not confirmed by another sample.
SMILES,ULK1 inh,ASK1 primary
CC(C)N(CCNc1cc(Nc2cnccn2)ncn1)C(C)C,2,-21
CCCOC(=O)C1=C(C)NC2=C(C(=O)CC(C)(C)C2)C1c1ccco1 (stereo not given),-7,nt
COc1ccc(CCNc2cc(C)nc(Nc3ccc(N4CCOCC4)cc3)n2)cc1,2,32
O=C(Cc1cn(-c2ccc(N3CCCC3CO)nn2)c2ccccc12)Nc1ccc(N2CCOCC2)cc1 (stereo not given),18,3
c1cc(Nc2cc(C3CC3)[nH]n2)cc(Nc2ccc(N3CCOCC3)cc2)n1,47*,10
COc1ccc(C2=NOC(=O)/C2=C\c2cccc([N+](=O)[O-])c2O)cc1OC,6,nt
CNC(=O)c1ccccc1Nc1cc(Nc2ccc(N3CCOCC3)cc2OC)ncc1C,18,-3
COc1cc(Nc2nc(NCCOc3ccccc3)c3[nH]cnc3n2)cc(OC)c1OC,78*,17
COc1cc(Nc2cc(C)nc(-c3ccc(C(=O)N4CCN(C)CC4)cc3)n2)cc(OC)c1OC,-11,0
Cc1c(C)c2c(c(C)c1OC(=O)CCC(=O)O)CC[C@@](C)(CCC[C@H](C)CCC[C@H](C)CCCC(C)C)O2,73*,nt
FC(F)(F)c1ccc(Cn2cnc3c(NC4CCN(Cc5ccccc5)CC4)nc(Nc4ccc(C(F)(F)F)cc4)nc32)cc1,-38,-8
Cc1ccc(-c2cccc3cnc(NC4CCN(C(=O)N5CCCC5)C4)nc23)cn1 (stereo not given),26,13
Nc1cc(Nc2ccccc2CO)c(C(F)(F)F)cn1,56*,9
Cc1ncn(-c2ccc(Nc3ncc4cccc(-c5ccnn5C)c4n3)cc2)n1,52*,-26
CC(=O)Nc1cc(-c2ccnc(N)n2)ccc1NC(=O)COc1cccc(C)c1,11,1
COc1cc(Nc2ncc(C)c(NC3CC3)n2)cc(OC)c1OC,65*,20
COc1cc(N2CCOCC2)ccc1Nc1cc(Nc2ccccc2-c2ncccn2)c(C(F)(F)F)cn1,9,7
N#C/C(=C\c1nn(-c2ccccc2)c(N)c1C#N)c1ccco1,45*,nt
CNC(=O)c1ccccc1Nc1cc(Nc2ccc3c(c2)OCO3)ncc1C(F)(F)F,78*,-4
c1cc(Nc2ccc(N3CCOCC3)cc2)nc(Nc2ccc(N3CCOCC3)cc2)n1,12,21
COc1cc(Nc2nc(Nc3ccc4c(c3)OCO4)c3[nH]cnc3n2)cc(OC)c1OC,52*,6
Nc1nc(Nc2ccc3c(c2)OCO3)cc(N2CCN(Cc3ccc4c(c3)OCO4)CC2)n1,-18,15
COc1cc(N2CCOCC2)ccc1Nc1cc(Nc2ccccc2C(=O)N(C)C)c(C(F)(F)F)cn1,74*,7
c1ccc(-c2ccnc(Nc3ccc(-c4ncn[nH]4)cc3)n2)cc1,-10,-16
O=C(Nc1ccc(-c2cn[nH]c2)cc1OCCN1CCOCC1)OCc1ccccc1,-8,4
SMILES,ULK1 inh,ASK1 primary
CC(=O)Nc1ccc(NC(=O)c2cnc(Nc3cccc(N(C)C)c3)s2)cc1,-4,4
COc1cc(/C=C2\SC(N3CCCC3)=NC2=O)cc(OC)c1OC,2,nt
OC1CCC(Nc2nc(Nc3ccc(N4CCOCC4)cc3)c3ncn(-c4ccccc4)c3n2)CC1 (stereo not given),41,-18
Oc1ccc(CCNc2nc(N3CCN(Cc4ccc5c(c4)OCO5)CC3)nc3c2ncn3-c2ccccc2)cc1,10,30
Cc1cc(Nc2ncc(Cl)c(Nc3ccccc3C(N)=O)n2)ccc1N1CCOCC1,70*,-92
COc1ccc(CNc2nc(-c3ccccc3)nc3nc[nH]c23)cc1,-4,-15
NC(=O)c1ccccc1Nc1nc(Nc2ccc(N3CCOCC3)c(Cl)c2)ncc1Cl,80*,-88
Fc1ccc(C(CCCCl)c2ccc(F)cc2)cc1,8,nt
COc1cccc(CN(CCCN(C)C)C(=O)Nc2ccc(-c3cn[nH]c3)cc2OC)c1,-10,-8
O=C(NCCCN1CCCC1=O)c1cccc(-c2csc3ccccc23)c1,-6,-5
CCCNc1nc(Nc2ccc(-n3ccnc3)cc2)nc2c1ncn2-c1ccsc1,8,13
Cc1ncn(-c2ccc(Nc3nccc(-c4ccc(N5CCC(O)CC5)nc4)n3)cc2)n1,46*,0
COc1cc2nc(Nc3cccc(N(C)C)c3)nc(NCCOc3ccccc3)c2cc1OC,-32,40*
CC(=O)c1cccc(-c2nccc(NCCc3ccc(O)cc3)n2)c1,-18,11
Cc1cncc2cccc(NC3CCCN(C(=O)C(N)c4ccc(-c5ccccc5)cc4)C3)c12 (stereo not given),29,-21
Cc1cc(-c2ccc(N=Nc3c(S(=O)(=O)O)cc4cc(S(=O)(=O)O)cc(N)c4c3O)c(C)c2)ccc1N=Nc1c(S(=O)(=O)O)cc2cc(S(=O)(=O)O)cc(N)c2c1O,81*,nt
COc1cc(N2CCOCC2)ccc1Nc1cc(-c2cnn(C)c2)c(Cl)cn1,3,-12
O=C(NC1CC1)c1ccc(-c2cccc(C(=O)NC3CC3)c2)cc1,-2,12
CCN(CC)c1nc(NCc2ccccc2)nc(N2CCCC2CO)n1 (stereo not given),-7,4
CNC(=O)c1cccc(-n2cc(NC(=O)Nc3cccc(C)c3)cn2)c1,-7,-21
CCN(CC)CCC(=O)N1c2ccccc2Sc2ccc(C(F)(F)F)cc21,45*,nt
N[C@@H]1CC[C@H](c2nc3ccc(-c4ccncc4)cc3[nH]2)C1,-4,3
COc1ccc(Nc2ncc(Cl)c(Nc3ccccc3-c3ccn(C)n3)n2)cc1,13,22
Cn1cnnc1-c1ccc(Nc2nccc(-c3ccc(NS(C)(=O)=O)cc3)n2)cc1,-14,1
CN(C)C(=O)c1ncccc1Nc1cc(Nc2ccc3c(c2)CC(=O)N3)ncc1C(F)(F)F,40,-11
SMILES,ULK1 inh,ASK1 primary
CC(C)N(CCNC(=O)c1ccc2nc(-c3cccc(N)c3)sc2c1)C(C)C,-10,-8
O=C1CCCN1CCCNc1nc(Nc2ccc(C(F)(F)F)cc2)nc2nc[nH]c12,53*,8
N#Cc1cc(-c2ccnc(Nc3ccc(CN4CCCCC4)cc3)n2)cc(N2CCOCC2)c1,71*,16
CC(=O)Nc1ccc(NC(=O)c2ccc(-c3ccc(C(=O)NC4CC4)cc3)s2)cc1,-7,5
CNC(=O)c1ccccc1Nc1cc(Nc2ccc(N3CCOCC3)cc2)ncc1C(N)=O,85*,-12
COc1cc2nc(Nc3cccc(N(C)C)c3)nc(NC3CC3)c2cc1OC,7,49*
c1ccc(Nc2ccnc(Nc3ccncc3)n2)cc1,17,3
Cc1nn(C)c(C)c1-c1nc(Nc2ccc(Oc3ccccc3)cc2)c2ncn(C(C)C)c2n1,-8,12
O=C(NCc1ccccc1)c1cccc(N2CCN(Cc3ccc4c(c3)OCO4)CC2)n1,4,-10
COc1cc2nc(Nc3ccncn3)nc(Nc3ccc(N4CCOCC4)cc3)c2cc1OC,-26,22
Cc1cccc(OCc2nc3ccc(-c4ccnc(N)n4)cc3[nH]2)c1,68*,8
O=C1c2c(O)cccc2Cc2cccc(O)c21,60*!,nt
Cc1cc(NCCOc2ccccc2)nc(Nc2cccnc2)n1,-15,-7
c1ccc(OCCNc2nc(Nc3ccc4ncccc4c3)nc3nc[nH]c23)cc1,28,10
COc1nc(NCCc2ccc(O)cc2)nc(-c2ccc(C(=O)N3CCN(C)CC3)cc2)n1,7,-9
